Laboratory results published in PMC10338684.

Molecular target: Helicase protein MOM1 (UniProt Q9M658)
Assay: mass-spectrometry hit list; affinity purification or IP with mass spectrometry

Sequence of UniProt Q9M658 (Q9M658 whole entry): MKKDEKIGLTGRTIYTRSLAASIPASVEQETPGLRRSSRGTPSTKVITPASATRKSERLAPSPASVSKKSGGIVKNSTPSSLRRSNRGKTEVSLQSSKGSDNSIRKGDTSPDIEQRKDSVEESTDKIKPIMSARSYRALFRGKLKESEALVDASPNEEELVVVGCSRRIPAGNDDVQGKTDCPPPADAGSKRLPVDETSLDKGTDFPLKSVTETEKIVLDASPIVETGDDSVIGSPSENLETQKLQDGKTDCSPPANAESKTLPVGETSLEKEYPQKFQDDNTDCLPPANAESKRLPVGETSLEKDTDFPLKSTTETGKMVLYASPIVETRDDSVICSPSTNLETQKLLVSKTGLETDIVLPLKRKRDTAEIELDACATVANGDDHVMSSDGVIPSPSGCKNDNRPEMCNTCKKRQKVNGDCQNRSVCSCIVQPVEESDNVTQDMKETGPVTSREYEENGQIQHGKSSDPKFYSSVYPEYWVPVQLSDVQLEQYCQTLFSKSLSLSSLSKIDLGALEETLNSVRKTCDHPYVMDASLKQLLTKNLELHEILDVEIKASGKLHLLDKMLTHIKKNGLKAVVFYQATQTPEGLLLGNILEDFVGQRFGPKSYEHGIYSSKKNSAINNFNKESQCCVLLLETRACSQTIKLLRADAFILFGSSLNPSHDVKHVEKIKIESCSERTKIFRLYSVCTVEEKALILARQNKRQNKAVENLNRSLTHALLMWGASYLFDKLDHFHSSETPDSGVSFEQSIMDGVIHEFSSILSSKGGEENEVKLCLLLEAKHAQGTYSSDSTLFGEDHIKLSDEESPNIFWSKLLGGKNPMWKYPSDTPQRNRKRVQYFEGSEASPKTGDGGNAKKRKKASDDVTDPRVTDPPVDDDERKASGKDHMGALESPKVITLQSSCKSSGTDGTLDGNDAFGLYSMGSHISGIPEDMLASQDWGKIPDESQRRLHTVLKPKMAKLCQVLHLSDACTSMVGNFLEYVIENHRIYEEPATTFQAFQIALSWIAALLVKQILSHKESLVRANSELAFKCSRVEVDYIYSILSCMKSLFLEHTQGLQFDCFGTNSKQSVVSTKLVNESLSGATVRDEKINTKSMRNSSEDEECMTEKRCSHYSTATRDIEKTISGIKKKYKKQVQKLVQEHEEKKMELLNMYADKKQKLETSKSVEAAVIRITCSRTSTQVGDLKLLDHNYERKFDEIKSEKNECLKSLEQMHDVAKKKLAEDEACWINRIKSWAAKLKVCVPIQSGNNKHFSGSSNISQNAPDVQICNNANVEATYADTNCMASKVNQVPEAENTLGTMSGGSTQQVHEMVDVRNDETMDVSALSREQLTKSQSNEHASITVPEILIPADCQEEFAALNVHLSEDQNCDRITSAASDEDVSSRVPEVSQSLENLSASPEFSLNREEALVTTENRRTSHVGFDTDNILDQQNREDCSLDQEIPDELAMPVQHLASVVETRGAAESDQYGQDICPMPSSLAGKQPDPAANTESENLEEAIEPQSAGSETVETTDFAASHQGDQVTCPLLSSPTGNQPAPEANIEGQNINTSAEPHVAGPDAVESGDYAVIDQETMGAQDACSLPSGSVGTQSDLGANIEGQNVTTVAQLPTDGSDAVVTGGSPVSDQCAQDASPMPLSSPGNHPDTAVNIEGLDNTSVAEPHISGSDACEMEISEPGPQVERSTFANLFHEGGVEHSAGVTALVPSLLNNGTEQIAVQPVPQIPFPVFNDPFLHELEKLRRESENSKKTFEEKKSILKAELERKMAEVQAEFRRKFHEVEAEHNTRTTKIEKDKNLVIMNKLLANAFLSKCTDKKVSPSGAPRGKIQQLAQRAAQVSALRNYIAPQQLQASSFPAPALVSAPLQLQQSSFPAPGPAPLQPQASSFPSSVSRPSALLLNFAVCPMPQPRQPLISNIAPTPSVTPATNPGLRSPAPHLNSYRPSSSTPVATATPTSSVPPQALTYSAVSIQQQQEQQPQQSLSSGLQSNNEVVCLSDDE

Listed as a hit, yes:
Chromatin remodeling ATPase BRAHMA, Q6EVK6
Protein DEFECTIVE IN MERISTEM SILENCING 3, Q94A79
Chromatin structure-remodeling complex protein SYD, F4IHS2
DNA-directed RNA polymerases IV and V subunit 2, Q9LK40
Lysine-specific demethylase JMJ14, Q8GUI6
DNA-directed RNA polymerase V subunit 1, Q5D869
Structural maintenance of chromosomes flexible hinge domain-containing protein GMI1, F4KFS5
ASI1-immunoprecipitated protein 3, Q8RXT5
Protein RNA-directed DNA methylation 3, F4JW79
Protein MICRORCHIDIA 6, Q56Y74
E4 SUMO-protein ligase PIAL1, A0A0A7EPL0
E4 SUMO-protein ligase PIAL2, F4JYG0
Protein MICRORCHIDIA 1, Q84WV6
Probable inactive lysine-specific demethylase JMJ19, Q8L7T6
PHD finger-containing protein 1, B3H578
